# Pf growth 48h: inhibits P. falciparum growth in the first generation, 48 h | 5.9% of 310,000 active | P. falciparum luciferase growth in erythrocytes, 48 h | Potency, µM (doses to about 28.7 µM), for the others: top-dose activity change, negative = inhibition, usual class: inhibitors; further: potency means the concentration at half of the fitted maximal effect
#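 Growth was read as firefly luciferase luminescence after a 48 h, 37 C, 5% CO2 exposure of compounds to reporter-bearing P. falciparum cultures (0.1% parasitemia, 2% hematocrit final) in Albumax-supplemented RPMI 1640.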
# FBPA Giardia inh: Giardia lamblia aldolase inhibition | AID 2451 | purified Giardia FBPA | A8B2U2 | Potency, µM (titrated, usually from 59.6 µM), for the others: at the highest dose activity, negative = inhibition, most hits filed as inhibitors | 0.71% of 290,000 active; further: potency means the concentration at half of the fitted maximal effect; nearly all actives have a fitted effect of over 55% in size
# Target sequence (A8B2U2 whole entry, looked up): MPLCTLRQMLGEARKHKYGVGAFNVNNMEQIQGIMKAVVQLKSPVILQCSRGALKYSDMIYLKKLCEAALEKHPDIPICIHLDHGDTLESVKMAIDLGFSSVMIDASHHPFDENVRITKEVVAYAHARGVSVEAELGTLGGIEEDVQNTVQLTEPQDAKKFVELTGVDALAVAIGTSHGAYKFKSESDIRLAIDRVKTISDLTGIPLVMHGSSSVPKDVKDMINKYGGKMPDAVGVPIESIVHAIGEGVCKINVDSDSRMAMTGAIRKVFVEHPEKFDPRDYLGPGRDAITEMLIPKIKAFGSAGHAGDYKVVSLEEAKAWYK
#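 Giardia FBPA (40 nM reagent) was preincubated 10 min at RT with compound (up to 57.5 uM final), then substrate plus GAPDH/TPI/NAD/arsenate coupling system with diaphorase/resazurin was added; resorufin fluorescence (525/598 nm) was read after 20 min.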
# Sm TGR inh: S. mansoni TGR enzyme inhibition; Potency, µM (doses to about 114 µM), without a hit: top-dose activity change, negative = inhibition, usual class: inhibitors; 3% of 360,000 active; purified TGR, DTNB reduction, TNB absorbance 405 nm; Q962Y6; further: potency means the concentration at half of the fitted maximal effect; nearly all actives have a fitted effect of over 60% in size
#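 Kinetic colorimetric format: TGR-catalysed, NADPH-driven DTNB reduction monitored via TNB absorbance. Enzyme dispensed at 20 nM; compound exposure 15 min at room temperature before reaction start.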
# HCMV antiviral: blocks human cytomegalovirus replication. HFF cells, HCMV-luciferase reporter, 72 h; hits give low values. activity change, negative = inhibition, % at 57.5 µM. 4.5% of 410,000 active; in the data active means activity change below about -60%; inconclusive means no clear call, values can overlap the other calls; inactive means above about -39%
#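 Screen run at 2 compound doses on HFFs infected with reporter HCMV, MOI 1 PFU/cell. Luciferase activity from cell lysates at 72 h post infection gave inhibition relative to buffer-only and Salinomycin wells.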
# Pf growth 96h: P. falciparum growth inhibition at 96 hours; P. falciparum luciferase reporter growth, 96 h; Potency, µM (doses to about 28.7 µM), for the others: top-dose activity change, negative = inhibition, actives largely listed as inhibitors; 6.9% of 320,000 active; AID 504834; further: potency means the concentration at half of the fitted maximal effect
#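 Plates of compound plus infected erythrocytes (2% hematocrit, 0.05% parasitemia final) incubate 96 hours, 37 C, 5% CO2. Detection reagent added; reduced luminescence from the parasites' luciferase reporter flags inhibition.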
# * hit, by the source's call; ? = inconclusive; · = no result shown; ! = a repeat was not active. A selection: hits, their analogues and other compounds. The true share with any hit is near 14%. Unless noted, the call rests on the fitted dose curve; in most records, active means well fitted curve in the direction sought with a large enough effect; inconclusive means small, poorly fitted or top-dose-only effect, or another doubt; inactive means no such curve, though single readings can be large; an effect the other way counts as inactive or inconclusive. On the % scale 0 is the no-effect control and ±100 the full control effect.
SMILES,Pf growth 48h,FBPA Giardia inh,Sm TGR inh,HCMV antiviral,Pf growth 96h
CCCN(CC(=O)Nc1ccc(F)c(F)c1F)C(=O)CCc1nc2ccccc2c(=O)[nH]1,?,·,0%,-17,?
COc1ccc(C(C(=O)Nc2c(C)cccc2C)n2c(=O)c(-c3ccco3)nc3ccccc32)cc1 (stereo unspecified),·,·,·,-6,·
COc1ccc(N(Cc2cccs2)C(=O)COc2cc(C)c(Cl)c(C)c2)cc1,·,·,-1%,-99*,·
Cc1ccc(C(O)c2ncc(-c3ccccc3Cl)[nH]2)cc1 (stereo unspecified),·,·,·,38,·
O=C(c1cc2cc(F)ccc2[nH]1)N1CCC2(CC1)OCCO2,?,·,-2%,0,?
COc1ccc(CCN2C(=O)C(Oc3ccccc3C)C2c2ccc3c(c2)OCO3)cc1 (stereo unspecified),?,-1%,-1%,-32,0.93µM*
CCCCN1CCc2c([nH]c3ccccc23)C1=O,84%,2%,-7%,71,-6%
CCc1sc(C(=O)Nc2cc(Cl)ccc2N2CCCCC2)cc1C,·,0%,2%,-63*,15µM*
Cc1ccc(C)c(OCC(=O)Nc2nonc2NC(=O)COc2cc(C)ccc2C)c1,?,8%,7%,33,3%
COc1ccc(-c2csc(NC(=S)NC(=O)/C=C/c3ccco3)n2)cc1Br,10µM*,-10%,-32%,-73*,?
Cc1noc(C)c1S(=O)(=O)Nc1ccccc1N1CCOCC1,-16%,-10%,0%,-9,?
CCOc1ccc(N(CC(=O)N2CCN(c3ccc(F)cc3)CC2)S(=O)(=O)c2c(C)noc2C)cc1,10µM*,·,-1%,2,?
Cc1c(C#N)c2ccccc2n1CC(=O)NCC1CCCO1 (stereo unspecified),-13%,-20%,2%,9,?
CC1=NN(c2ccccc2)C(=O)C1C(=S)SC1CC(=O)NC1=O (stereo unspecified),·,·,·,-88*,·
COCCn1cnc2cnc(Nc3cc(OC)c(OC)c(OC)c3)cc21,·,·,·,30,·
O=C(Nc1ccccc1F)c1ccc(C(=O)c2ccccc2)cc1,85%,·,15%,-72*,117%
Cc1ccc2oc(C(=O)Nc3sc4c(c3C(=O)NCc3cccnc3)CCCC4)cc(=O)c2c1,·,·,-3%,22,·
COc1cc(C)ccc1OCCSc1nc2ccc(NC(=O)c3ccco3)cc2s1,·,·,12%,-61*,·
CC(C)N(C(=O)CSc1nnc(NC(=O)C2CCC2)s1)C(C)C,6.6µM*,-1%,1%,11,?
Cc1cc(-c2ccc(C)c(S(=O)(=O)NCC3CCN(Cc4ccccc4F)CC3)c2)on1,?,8%,-6%,51,-14%
O=C(NNC1CC(=O)N(c2ccccc2)C1=O)c1cccnc1 (stereo unspecified),1%,-1%,1%,48,38%
CC(=O)C1=C(C)N(Cc2ccccc2)C(=O)N[C@H]1CCc1ccccc1,?,2%,-23%,-93*,?
COc1ccc(CN2CC(=O)N(c3cc(Cl)ccc3C)C2=S)cc1OC,7.4µM*,3%,15%,-17,0%
CC(C)[C@@H](C)/C=C/[C@@H](C)[C@H]1CC[C@@H]2[C@]1(C)CCC1[C@]23C=C[C@]2(C[C@@H](O)CC[C@]12C)N(c1ccc(F)cn1)O3 (stereo partly specified),·,·,·,12,·
COc1ccc(/C=c2\s/c(=C(/C#N)C(=O)NCc3ccco3)n(-c3ccccc3)c2=O)cc1,0%,-1%,5%,?,30%
SMILES,Pf growth 48h,FBPA Giardia inh,Sm TGR inh,HCMV antiviral,Pf growth 96h
COC(=O)[C@@H]1C[C@@H]2CC[C@@H](O)C[C@@H]2N1Cc1ccc(-c2ccccc2)cc1,·,1%,·,·,·
O=C1Nc2ccc(F)cc2C12SCCS2,-28%,·,?,-107*,16%
Fc1ccc2[nH]c3c(NCc4ccccc4)ncnc3c2c1,5.9µM*,8%,12%,-85*,3.7µM*
O=S(=O)(c1ccccc1)c1nc(NCc2ccccc2)sc1Cl,?,-4%,-10%,-70*,11%
CCOc1cc(S(=O)(=O)NCCc2ccccc2C)c(OCC)cc1-n1cnnn1,?,-6%,0%,-24,?
O=C(NN=C1CCCC1)c1ccc(O)cc1O,-10%,·,-19%,1,13µM*
C#CCOCCOCCOCCNc1nc(N2CCN(C(=O)C([C@@H](C)CC)n3cc(C(N)CC(C)C)nn3)CC2)nc(N2CCN(C(=O)[C@H](CCC(=O)O)n3cc(C(N)[C@H](C)CC)nn3)CC2)n1 (stereo partly specified),0%,-6%,-25%,-28,24%
O=[N+]([O-])/C(=C\Nc1ccccc1)S(=O)(=O)c1ccccc1,31%,-13%,40µM*,46,47%
COC(=O)C[C@H]1CC[C@@H](NC(=O)Nc2c(C)noc2C)[C@@H](CO)O1,·,·,·,-65*,·
O=C1C=C(c2ccc3ccccc3c2)C[C@@H](c2ccc(Cl)cc2)C1,?,·,?,13,81%
Cc1[nH]c2ccccc2c1C(=O)CSc1nc2ccccc2[nH]1,39%,-7%,14%,39,70%
CCOC(=O)C1=NN(c2ccc(Cl)cc2)C(c2ccccc2)CC1=O (stereo unspecified),9.3µM*,1%,1%,7,?
Cc1nnc(NC(=O)Nc2cccc(Cl)c2)s1,?,7%,10%,28,-23%
C/C(=N\NC(=S)Nc1cc(S(=O)(=O)N2CCOCC2)ccc1Cl)c1ccc(N2CCOCC2)cc1,1.7µM*,10%,26%,-18,1.9µM*
CCOc1ccc(NC(=O)CC2C(=O)N(c3ccccc3)C(=O)N2Cc2ccco2)cc1 (stereo unspecified),8%,0%,45µM*,-22,-65%
O=C(CSc1nncs1)Nc1nnc(-c2ccccc2)o1,0%,·,4%,15,12%
COc1ccc(N(CC(=O)N2CCN(c3cccc(Cl)c3)CC2)S(=O)(=O)c2c(C)noc2C)cc1,10µM*,·,-5%,-67*!,?
OC(c1cccc(Cl)c1)c1nnc(Nc2cccc(Oc3ccccc3)c2)s1 (stereo unspecified),·,·,·,-19,·
COC(CNS(=O)(=O)c1ccc(Cl)cc1)c1ccccc1 (stereo unspecified),-12%,1%,8%,-13,13µM*
CC(C)(C)c1ccc(C(=O)c2c[nH]c(C(=O)NCCCN3CCOCC3)c2)cc1,13µM*,-2%,-13%,-12,10µM*
O=C(COc1ccc(S(=O)(=O)N2CCOCC2)cc1)NCCc1ccc(Cl)cc1,·,·,·,40,·
O=C(CSc1nc2cc(S(=O)(=O)N3CCOCC3)ccc2o1)Nc1c(F)cccc1F,-18%,?,-11%,34,-5%
O=C(NNC1CC(=O)N(c2ccc(F)cc2)C1=O)c1cccnc1 (stereo unspecified),6%,1%,7.9µM*,-21,15%
COc1ccc(C(=O)CSc2nnc(-c3cccnc3)n2Cc2ccco2)cc1,0%,3%,56µM*,44,0%
CSc1nc(SCc2ccccc2)[nH]c(=O)n1,·,·,·,11,·
CN1CCN(C(=O)c2ccc(Cl)cc2)CC1,-3%,1%,12%,67,2.6µM*
CCc1nc2c(OCc3ccc(F)c(F)c3)cccn2c1N(C)C(=O)c1cccs1,·,·,·,-20,·
CC(C)(C)n1ncc2c(=O)n(CC(=O)NCc3ccc(F)cc3)cnc21,281%,10%,6%,4,13µM*

# Source: PubChem BioAssay
